These results are taken from PubChem BioAssay AID1342 (University of Pittsburgh Molecular Library Screening Center, 2008).

The IC50 is the point on the concentration scale where inhibition reaches its midpoint.

The assay can be described thus: fluorescence polarization artefacts, biochemical, 57K campaign, artefact control, dose response (AID 1342). The conditions noted are these: PKD fluorescence polarization interference counter-screen. In general terms: Polarisation of emitted light reports the rotation of a fluorescent probe.

Unmarked numbers belong to inactive results. No rule for the calls is given here.

For the compound `C/C(=N\Nc1ncc(Cl)cc1Cl)c1ccccn1`, the IC50 was 16.7 µM.
